From PubChem BioAssay come the findings set out here.

For orientation: inhibition means the drop in the measured response relative to a control, in per cent.

Assay [1] in a line: circadian clock period modulators, cell-based, LOPAC library, luminescence reporter (AID 2774).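 Also: values are relative to mean of DMSO wells on each plate.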 The settings on record: circadian reporter cells, at 7 µM, actives lie on both sides.
Assay [2] has as its system Hepatitis C virus NS3 helicase. Put plainly: HCV NS3 helicase inhibitors, primary screen, biochemical, fluorescence polarization, LOPAC1280 library (AID 687035; in the data active = inhibition above about 37%). Conditions: Purified HCV NS3 helicase, Cy5-dT15 ssDNA binding fluorescence polarization; stronger effect = higher value; concentration not given here. Background: Fluorescence polarisation rises when a labelled molecule tumbles more slowly, as on binding a larger partner.

Assay [3] can be described thus: Cy5 fluorescence quenching or enhancement artefacts, artefact control for HCV NS3 helicase inhibitor project, biochemical, LOPAC1280 (AID 687037). The settings on record: Cy5-DNA-NS3h complex fluorescence interference counterscreen. Background: Counterscreens check selectivity or assay interference.
Assay [4] is described as follows: sensitizers of A549 cells to miR-34 induction, primary screen, imaging, A549 dox-inducible miR-34, nuclei and caspase counts (AID 1347080;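 active = compounds whose cell count with miR-34 switched on is under 0.7 times the count with it off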). Conditions: A549 miR-34 inducible, Hoechst nuclei count, 48 h.
A short description of assay [5]: viability rescue of complex I mutant cybrids, primary screen, cell-based, galactose medium, ATP luminescence (AID 1645843;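 active = z-score of at least 1.8 in each of two replicates, scored against plate mean and spread of sample wells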;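 also: positive z means more ATP and so rescue of galactose-driven cybrid death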). The settings on record: complex I mutant cybrid cells, 72 h, stronger effect = higher value.
Assay [6] in a line: hESC survival regulators, cell-based (AID 493140).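 Also: cells exposed to compounds for four days before counting.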 The settings on record: human embryonic stem cell survival screen; stronger effect = higher value.
[7] abbreviates: stronger effect = lower value, cell number ratio, induced over uninduced.
Setting [8] is: measured here: relative caspase fold change +Dox/-Dox.
The mark [9] stands for this setting: measured here: total cells with miR-34 induction, stronger effect = lower value.
Setting [10] is: measured here: total cells without miR-34 induction.

“And” between values parts separate entries of the source, which are not always exact repeats. Equal values may be shown once. The source made the active and inactive calls. Unless noted, no rule for the calls is given here.

With `CNc1ncnc2c1ncn2[C@H]1C[C@H](OP(=O)(O)O)[C@@H](COP(=O)(O)O)O1`, the period change in assay [1] is -0.03 h (inactive). Moreover, in assay [2], the inhibition is -4% (inactive). The fluorescence ratio (interference) in assay [3] was 1 (inactive). For the same molecule, the fold change in assay [4] (setting [7]) was 1.08 (inactive); in assay [4] (setting [8]), 1.03. The cell count in assay [4] (setting [9]) turned out to be 10600; in assay [4] (setting [10]) it was 9840. Further, the z-score in assay [5] is 0.465 (inactive).

On to `CC[C@@H]1Cc2cc(O)ccc2C2=C1c1ccc(O)cc1C[C@H]2CC`, for which, in assay [1], the period change is -0.02 h (inactive). In addition, the inhibition in assay [2] is 0% (inactive). The fluorescence ratio (interference) in assay [3] was 1 (inactive). For the same molecule, the fold change in assay [4] (setting [7]) was 1.3 (inactive); in assay [4] (setting [8]), 0.93. Also, the cell count in assay [4] (setting [9]) came to 4580; in assay [4] (setting [10]), 3520. In assay [5], the z-score is -0.765 (inactive).

`O=C(O)CCC/C=C\C[C@@H]1[C@@H](/C=C/[C@H](O)C2Cc3ccccc3C2)[C@@H](F)C[C@@H]1O`: in assay [1], the period change was -0.195 h (inactive). Also, in assay [2], the inhibition was -2% (inactive). In assay [3], the fluorescence ratio (interference) is 1 (inactive). Also, the fold change was 0.962 (inactive) and 0.866 (inactive) in assay [4] (setting [7]); 1.71 and 1.08 in assay [4] (setting [8]). Also, the cell count in assay [4] (setting [9]) is 9120 and 5490; in assay [4] (setting [10]), 9480 and 6340. The z-score in assay [5] was 0.805 (inactive).

Consider `CN(C)C(=O)/N=N/C(=O)N(C)C`, for which the period change in assay [1] was 0.015 h (inactive). In addition, the fold change is 1.04 (inactive) in assay [4] (setting [7]) and 1.27 in assay [4] (setting [8]). Also, the values for the cell count in assay [4] (setting [9]) and in assay [4] (setting [10]) were 10000 and 9690, respectively. Also, in assay [5], the z-score is -1.03 (inactive).

For `CCCCC[C@H](O)/C=C/[C@@H]1[C@H](C/C=C\CCCC(=O)O)[C@@H](O)C[C@H]1O`, the survival in assay [6] is 105 (inactive). Further, the fold change in assay [4] (setting [7]) is 0.908 (inactive) and 0.973 (inactive); in assay [4] (setting [8]), 1.37 and 1.68. In addition, the cell count in assay [4] (setting [9]) was 6000 and 5340; in assay [4] (setting [10]) it was 6610 and 5490.

Regarding `CC/C=C\C/C=C\C/C=C\C/C=C\C/C=C\C/C=C\CCC(=O)O[C@H](COCCCCCCCCCCCCCCCC)COP(=O)([O-])OCC[N+](C)(C)C`, the survival in assay [6] is 68.5 (inactive). The values for the fold change in assay [4] (setting [7]) and in assay [4] (setting [8]) were 1.06 (inactive) and 1.37, respectively. The cell count came to 5710 in assay [4] (setting [9]) and 5380 in assay [4] (setting [10]).
